Compound activity from PubChem BioAssay.
V-ATPase pHluor: alters yeast V-ATPase proton transport; S. cerevisiae, pHLuorin cytosolic pH fluorescence; response, % at 10 µM; hit rate 0.37% among 350,000; AID 504577; in the data active = response mostly above about 7.3%, no sharp cut-off; inactive = mostly below about 5.4%; note: actives read high
Wee1 degr inh: human Wee1 degradation inhibition, primary screen; P30291; HeLa Luc-Wee1K328M stability, luciferase luminescence; 100% = proteasome inhibitor MG132 effect; reporter increase, % at 5 µM; hit rate 1.2% among 220,000; AID 1321;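 active = activation above the mean of all tested compounds plus 3 SD, set per screening run, cut at about 8.8% in these data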;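 note: cells exposed to compound for 20 h before luminescence read; 0% = DMSO alone and 100% = MG132 at 30 µM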
Target sequence (P30291 whole entry K328M): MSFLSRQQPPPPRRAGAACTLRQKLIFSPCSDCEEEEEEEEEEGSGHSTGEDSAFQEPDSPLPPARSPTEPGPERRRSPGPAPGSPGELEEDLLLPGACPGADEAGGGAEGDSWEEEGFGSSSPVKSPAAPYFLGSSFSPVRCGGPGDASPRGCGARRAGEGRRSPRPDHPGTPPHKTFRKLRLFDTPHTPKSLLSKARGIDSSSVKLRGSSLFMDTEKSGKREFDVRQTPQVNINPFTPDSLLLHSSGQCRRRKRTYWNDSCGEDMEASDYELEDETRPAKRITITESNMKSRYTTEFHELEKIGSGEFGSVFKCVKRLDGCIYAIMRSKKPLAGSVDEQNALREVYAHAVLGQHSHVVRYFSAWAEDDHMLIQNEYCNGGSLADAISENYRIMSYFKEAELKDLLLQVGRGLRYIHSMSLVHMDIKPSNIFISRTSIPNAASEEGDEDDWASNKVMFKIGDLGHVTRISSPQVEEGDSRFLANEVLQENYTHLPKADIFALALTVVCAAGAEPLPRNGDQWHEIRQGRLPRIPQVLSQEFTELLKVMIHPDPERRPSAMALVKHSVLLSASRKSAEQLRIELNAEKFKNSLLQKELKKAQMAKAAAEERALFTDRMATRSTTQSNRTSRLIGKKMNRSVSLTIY
HSV augment: increases HSV replication in cells; HSV replication augmentation in cells, fold increase; maximum fold increase; hit rate 0.005% among 220,000; AID 1956; in the data active = maximum fold increase above about 1.5; tested in PC3 cells
L929 necroptosis: blocks zVAD induced death of L929 cells; L929 zVAD necroptosis rescue, ATP luminescence, 24 h; with zVAD 60 µM; viability rescue, % at 10 µM; hit rate 0.38% among 220,000; AID 1377;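 active = activation, scaled between plate controls, above about 75%, limit read from the data; inactive = activation under that limit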;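 note: 0% = zVAD with DMSO and 100% = DMSO alone without zVAD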
TNF death inh: inhibitors of TNF-alpha induced necroptosis in Jurkat FADD-/- cells. Jurkat FADD-/- TNF necroptosis rescue, ATP luminescence, 24 h; 0 = TNF only, 100 = no-TNF cells. activation (protection from cell death), % at 10 µM. hit rate 0.068% among 220,000. AID 463075;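 active = activation, meaning protection from cell death, of at least 50% relative to plate controls; inactive = activation below 50%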;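 note: necroptosis triggered by 40 ng/mL TNF-alpha added together with compound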
* hit, by the source's call; i = inactive; · = no result given; ! = a repeat was not active. Rows were chosen to be rich in hits. Some 1.4% of all compounds tested hit in one or more screens of this group.

SMILES	V-ATPase pHluor	Wee1 degr inh	HSV augment	L929 necroptosis	TNF death inh
CN(C)C(CNC(=O)c1cccc(NS(=O)(=O)c2ccc(Br)cc2)c1)c1ccco1 (stereo not drawn)	0	·	·	·	·
O=C(O)CCCNc1ccc(S(=O)(=O)N2CCCCC2)cc1	-1	6	i	0	0
CCOC(=O)N1CCC(Nc2c(NCCN3CCN(Cc4ccccc4)CC3)c(=O)c2=O)CC1	14*	-1	i	0	0
Cc1cc([N+](=O)[O-])nn1Cc1ccccc1F	2	-1	i	91*	95*
CC(=O)Nc1ccc(/C=N/N2C(=O)NC(C)(c3ccc(OC(F)F)cc3)C2=O)cc1 (stereo not drawn)	3	2	i	1	2
O=C(NN=C1CCCCCC1)c1ccc(Cl)s1	-5	·	·	·	·
CCn1cc(C2=NC(c3ccccc3)CO2)c2ccccc21 (stereo not drawn)	3	39*	i	·	0
CCc1sc(C(=O)NCc2ccco2)cc1Br	-1	·	·	·	·
CCOc1ccc(-c2cnc(NCc3cccc4ccccc34)n2CCOC)cc1	3	·	·	·	·
Cn1c(=O)n(C)c2cc(S(=O)(=O)O)ccc21	-1	9.0*	i	0	-2
CCCCCN1CC(O)=C(c2nc3ccccc3[nH]2)C1=N	-4	10*	i	6	-2
C/C(=N\NC(=O)c1ccc(Cl)cc1)c1cccs1	12*	2	i	2	-2
O=[N+]([O-])c1cccc(-c2noc(-c3ccco3)n2)c1	-6	8.9*	i	1	0
CCCCn1c(N)c(N(CCOC)C(=O)C2CC(=O)N(c3cccc(SC)c3)C2)c(=O)[nH]c1=O (stereo not drawn)	5	·	·	·	·
C=C1C(=O)[C@@]23[C@H](O)C[C@@H]4C(C)(C)CC[C@H](O)[C@]4(C)[C@@H]2C[C@H](O)[C@@H]1[C@H]3O	-1	-4	i	1	-23
C=C1CCN([C@@H](C)C(=O)NCc2ccc(Cl)cc2)S(=O)(=O)c2ccccc21	-2	·	i	1	3
COc1cccc(NC(=O)N(C)C[C@H]2OCc3cnnn3CCCC(=O)N([C@H](C)CO)C[C@@H]2C)c1	1	·	·	·	·
CC(C)CNC(=S)NC(=O)c1ccc(F)cc1	3	9.1*	i	0	2
CC1(C)CC(=O)C(C(=O)C2CCN(S(=O)(=O)c3ccccc3)CC2)C(=O)C1	2	0	i	2	0
c1ccc(-c2ccc(-c3nccc4ccccc34)[nH]2)cc1	·	1	i	1	-5
O=C(Nc1cc(C(F)(F)F)ccc1N1CCCCC1)C1=COCCO1	1	·	·	·	·
Fc1ccc(C2=NNC(=NCc3ccccc3)SC2)cc1F	0	3	i	57	51*
CC(=O)c1c(C)[nH]c(C(=O)COC(=O)Cc2ccccc2F)c1C	1	·	·	·	·
CC(=O)C1=NN(c2ccccc2)C(c2cccs2)N1c1ccccc1 (stereo not drawn)	·	1	1.5*	0	-1
Cc1c(C(=O)Nc2ccc(C(F)(F)F)cc2)sc2ncn(CC(=O)N3CCN(c4ccccn4)CC3)c(=O)c12	-1	·	·	·	·
SMILES	V-ATPase pHluor	Wee1 degr inh	HSV augment	L929 necroptosis	TNF death inh
O=C(c1cc(C(=O)c2ccco2)cc(C(=O)c2ccco2)c1)c1ccco1	1	11*	i	-1	0
Cc1ccc(C(=O)NC(C)CCc2ccccc2)cc1[N+](=O)[O-] (stereo not drawn)	4	11*	i	1	-2
CC(C)(C)C(=O)Nc1nc2c(c(=O)[nH]1)CCCC2	-2	0	i	-1	2
CCS(=O)(=O)N1Cc2ccccc2CC1C(=O)Nc1nnc(SCc2ccc(F)cc2)s1 (stereo not drawn)	2	9.1*	i	0	2
Cc1ccc(/C=N/Nc2ncnc3nc[nH]c23)cc1	0	-1	i	71	-7
CN(C)S(=O)(=O)c1cccc(N=C2NN=C(c3ccccc3)CS2)c1	·	-3	i	2	-1
Nc1cc(-c2ccccc2)ccc1O	1	10*!	i	6	-10
C(=C\c1ccccc1)/CSc1ccccn1	2	9.2*	i	0	0
O=C(/C=C/c1cccc([N+](=O)[O-])c1)c1ccc([N+](=O)[O-])o1	177*	·	·	·	·
CC(=O)OCC(=O)[C@@]12OC(C)(C)O[C@@H]1CC1C3C[C@H](F)C4=CC(=O)C=CC4(C)[C@@]3(F)C(O)CC12C (stereo partly drawn)	0	·	·	·	·
Cc1cc(O)c(C(C)C)cc1NC(=O)c1cccc(Cl)c1	-1	9.5*	i	1	3
N=c1n(CC(=O)c2ccc(Br)s2)c2ccccc2n1Cc1ccccc1	6	10*	i	-2	-30
Cc1ccnc(N(C(=O)Nc2ccccc2)C2=NCC(C)(C)S2)c1	-3	9.7*	i	2	2
Cc1cc(C(=O)OCC(=O)Nc2cccc(S(=O)(=O)N(C)C)c2)c2ccccc2n1	-3	11*	i	5	-1
O=C(C#Cc1ccccc1)c1ccc([N+](=O)[O-])cc1	12*	-1	·	0	-12
Nc1nc(COc2ccc3ccccc3c2)cs1	3	9.0*	i	1	-5
O=[N+]([O-])c1cccc(-c2nc(-c3ccccc3)no2)c1	-3	0	i	7	0
COCCCn1c(C)nnc1-c1cnn(-c2ccccc2)c1N	1	0	i	2	1
COc1ccc(C2=NOC(C)(c3nnc(-c4ccc(Cl)cc4)o3)C2)cc1 (stereo not drawn)	1	·	i	·	·
COC(C(=O)Nc1ccc(F)cc1)c1ccccc1 (stereo not drawn)	-1	1	i	·	98*
COc1ccc2nc(NC(=O)Cc3ccc(OC)c(S(=O)(=O)N4CCOCC4)c3)sc2c1	1	0	i	92*	4
COC(=O)c1ccc(NC(=O)C2CCN(S(C)(=O)=O)CC2)cc1	2	11*	i	1	-1
COc1ccc(/C=N/Nc2nncc3ccccc23)c(OC)c1	-11	8.9*	i	·	-3
CC[C@H](C)/C=C/C1=CC2=C(Cl)C(=O)[C@@]3(C)OC(=O)C(C(=O)[C@H](C)[C@@H](C)O)=C3C2=CO1	7	·	i	·	·
Cc1ccccc1Nc1nnc(SCC(=O)N(C)C2CCS(=O)(=O)C2)s1 (stereo not drawn)	16*	1	i	1	2
COc1ccc(N2C(=O)C(=O)/C(=C(/O)c3ccc(C)cc3)C2c2cccnc2)cc1 (stereo not drawn)	-2	10*	i	1	1
N#Cc1ccc(C(=O)Nc2nnc(-c3ccccn3)o2)cc1	-3	9.4*	i	2	-3
CCOc1cc(C(=O)N(CC)CC(=O)Nc2ccc3c(c2)OCCO3)ccc1OC	2	·	·	·	·
